In PubChem BioAssay AID504321 (NMMLSC, 2011):
Calls of active or inactive are those of the source.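 How the source made its calls: active means GFP response vs DMSO above 150% with enough events counted; inconclusive means fewer than 70 events counted for a yeast strain; inactive means the rest.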

experiment: MEP2-GFP expression modulation in yeast, confirmation, flow cytometry, third cherry pick, S. cerevisiae (AID 504321);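 further: median per-cell GFP fluorescence by flow cytometry across all yeast cells; ratio of sample to DMSO median GFP so 100% equals the DMSO level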; details: S. cerevisiae MEP2-GFP strain, 3 h, at 10 µM, active compounds read high

Compound | GFP response vs DMSO
CCCC(=O)Nn1cnc2c(c1=O)C1(CCCCC1)Cc1ccccc1-2 | 105% (inactive)
COc1ccccc1Nc1nc(NCCCN(C)C)nc(N)c1[N+](=O)[O-] | 112% (inactive)
CCCOCc1ccc(O)c2ncccc12 | 110% (inactive)
CC1=CN2C(=N)/C(=C/c3ccco3)C(=O)N=C2S1 | 105% (inactive)
CCC(C)Nc1nc(N)c([N+](=O)[O-])c(Nc2cc(OC)ccc2OC)n1 (centres undefined) | 114% (inactive)
OCCNc1ncnc2ccc(Br)cc12 | 101% (inactive)
Cc1ccc(NN2C(=O)C=C(c3ccccc3)C2=O)cc1 | 140% (inactive)
O=C1c2ccccc2C(=O)c2c1cccc2N(CCO)CCO | 108% (inactive)
Cc1ccc(-c2cc(C(F)F)nc(S(C)(=O)=O)n2)cc1 | 121% (inactive)
CCN(CC)C(=O)Oc1ccnc2cc(Cl)ccc12 | 110% (inactive)
CC(=O)C(Cl)C(=O)Nc1ccccc1 (centres undefined) | 118% (inactive)
CC(=O)NCCOc1cccc2cccnc12 | 110% (inactive)
O=C(O)c1ccc2cccnc2c1O | 101% (inactive)
COc1ccccc1-c1cc(C(F)(F)F)nc(S(C)(=O)=O)n1 | 142% (inactive)
COc1ccc(Nc2nc(NN)nc(C)c2[N+](=O)[O-])cc1 | 101% (inactive)
CCc1sc(C(=O)Nc2nc(-c3ccccn3)cs2)cc1C | 114% (inactive)
Cc1cn2c(N)c(C=C3C=C(Cl)C(=O)C(Cl)=C3)c(=O)nc2s1 | 112% (inactive)
CSc1ccccc1OCc1cc(C(=O)N2CCN(C)C(c3ccccc3)C2)no1 (centres undefined) | 103% (inactive)
COc1ccccc1OCc1cc(C(=O)N2CCN(C)C(c3ccccc3)C2)no1 (centres undefined) | 110% (inactive)
CC1=CN2C(=N)/C(=C/c3ccc(C)o3)C(=O)N=C2S1 | 105% (inactive)

Compound | GFP response vs DMSO
O=C(Nc1nc(-c2ccccn2)cs1)c1ccccc1-n1cnnn1 | 94.7% (inactive)
Cn1c(NCCCO)nc2c(c1=O)C1(CCCCC1)Cc1ccccc1-2 | 112% (inactive)
Cc1ccc(Nc2cc(=O)[nH]c(=O)[nH]2)cc1C | 114% (inactive)
CCC(=O)Nn1cnc2c(c1=O)C1(CCCCC1)Cc1ccccc1-2 | 110% (inactive)
Cn1c(=O)c2c(n3cnnc13)-c1ccccc1CC21CCCC1 | 112% (inactive)
Oc1ccc(Cl)c2cccnc12 | 101% (inactive)
COc1ccc(N/C(C)=C/C(=O)c2ccccc2)cc1 | 103% (inactive)
O=C(O)CCS(=O)(=O)c1nc(-c2cccs2)cc(C(F)(F)F)n1 | 116% (inactive)
Cc1cc(C)c(NC(=O)CC(=O)c2ccccc2)c(Cl)c1 | 105% (inactive)
Cc1ccc(Nc2cc(=O)[nH]c(=O)[nH]2)cc1Cl | 101% (inactive)
COc1ccccc1Nc1nc(NCC(C)C)nc(N)c1[N+](=O)[O-] | 114% (inactive)
O=C(O)CCCCCNc1ncnc2ccc(Br)cc12 | 101% (inactive)
OCc1ccc(O)c2ncccc12 | 99% (inactive)
CCOC(=O)CS(=O)(=O)c1nc(-c2ccccc2)cc(C(F)(F)F)n1 | 151% (active)
C=CCNc1nc(N)c([N+](=O)[O-])c(Nc2cccc(Cl)c2)n1 | 108% (inactive)
COc1cccc(N/C(C)=C/C(=O)c2ccc(Br)cc2)c1 | 101% (inactive)
C=CCNc1ncnc2ccc(Br)cc12 | 110% (inactive)
O=C(Nc1cccc(Cl)c1)ON=C1c2ccccc2-c2ccccc21 | 110% (inactive)
C[n+]1cccc2cccc([O-])c21 | 116% (inactive)
